Tg IFNy HTS: T. gondii growth inhibition under IFN-gamma | activity change, negative = inhibition, % (no concentration beside the values) | AID 1259416 | Toxoplasma gondii growth in IFN-gamma-treated host cells; stronger effect = lower value | hit rate 3.8% among 69,000; in the data active means activity change below about -70%, passing the limit was not always enough;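 further: host cells are HeLa cells infected with Toxoplasma gondii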
* marks the source's active call; other numbers are inactive results; i = inactive; ! = a repeat was not active. The sample as a whole holds a higher share of hits than the screen did.

SMILES	Tg IFNy HTS
COc1ccc(F)c(F)c1C(=O)c1cnc(NC2CCN(S(C)(=O)=O)CC2)nc1N	-76*
CCc1ccc(NC(=O)CN2C(=O)CCc3cc(S(=O)(=O)N4CCCCC4)ccc32)cc1	-97*
Cc1ccc(C)c(N2CCN(C(=O)CC3Nc4c5ccccc5nc(=S)n4C3=O)CC2)c1 (stereo not drawn)	5
COc1ccc(-c2nc(N3CCCCC3)c3ccccc3n2)cc1	-18
CC(=O)O[C@@H]1CC2C(C)(CC[C@H](O)C2(C)C)C2CC[C@]3(C)C(=CC(=O)O[C@H]3c3ccoc3)C21C (stereo partly drawn)	-63
CC(=O)Nc1ccc(S(=O)(=O)N2CCC3(CC2)Nc2cc(F)ccc2-n2cccc23)cc1	16
Cc1ccc(C(=O)CSc2ncn(-c3ccccc3)n2)cc1	12
CC1CCN(S(=O)(=O)c2ccc3c(c2)CCC(=O)N3CC(=O)Nc2ccc(C(C)C)cc2)CC1	-73*
CO[C@H]1CN(C)C(=O)c2ccc(NC(=O)c3nc4ccccc4s3)cc2OC[C@H](C)N(Cc2cccnc2)C[C@H]1C	-113*
CC(=O)N1[C@H](CN2CCCC2)C[C@H]2CN(Cc3ccc(C)o3)CC[C@H]21	-80*
Cc1c(CN(C)C(=O)c2cccc(C#CC(C)(C)O)c2)cnn1C	-1
C#C[C@]1(O)CC[C@H]2[C@@H]3CCc4cc(O)ccc4[C@H]3CC[C@@]21C	-79*!
Cc1ccccc1C(=O)NN1C(=O)c2ccccc2C1=O	-31
COc1ccccc1CCNS(=O)(=O)c1cc2c3c(c1)CCC(=O)N3CCC2	26
CCNC(=O)c1ccc2nnc(C3CCN(C(C)C)C3)n2c1 (stereo not drawn)	-40
COc1ccc(CC(=O)N2CCC3(CC2)Nc2cc(OC)ccc2-n2cccc23)cc1	51
Cc1nc(C(F)(F)F)ccc1C(=O)NC1CCCN(Cc2cnn(C)c2C)CC1 (stereo not drawn)	2
C/C=C/c1ccc(C2[C@@H]3CN(C(=O)NC4CCCCC4)C[C@H]2N3)cc1 (stereo partly drawn)	-22
O=C(Cn1ncc2c(N3CCCC3)ncnc21)NC1CCCC1	-15
CC1CCCCN1C(=O)c1cc2cccnc2n(Cc2ccc(F)cc2)c1=O (stereo not drawn)	-24
CC(C)CN1C(=O)CCc2cc(NC(=O)c3cc(F)ccc3Cl)ccc21	-40
CC1CCN(c2ncnc3c2cnn3CC(=O)NCc2ccc(Br)cc2)CC1	-94*
CCc1nc(CN(C)C(=O)c2cc(-c3ccccc3)no2)no1	6
O=S(=O)(NCCc1csc(-c2cnccn2)n1)NCc1ccccc1	16
Cc1nnc(-c2ccc3ccn(CC(=O)Nc4ncccc4C)c3c2)o1	59
SMILES	Tg IFNy HTS
CCc1ccc(NC(=O)c2c(O)c3ccccc3[nH]c2=O)cc1	i
CC(=O)Nc1ccc(C(=O)N(Cc2ccc(C)o2)C2(C(=O)NCc3ccccc3)CCN(C(C)=O)CC2)cc1	142
O=C(c1n[nH]c2c1CCC2)N1C[C@@H]2[C@@H]3CC[C@@H](C3)[C@@H]2C1	-28
COc1ccc(-n2c(Cc3ccccc3)nnc2SCC(=O)c2ccccc2)cc1	-47
Cc1cc(C)c2cc(C#N)c(NCCCn3ccnc3)nc2c1	-101*
CCCN1CCN(CCCNC(=O)C2=C(C)C(=O)OC23CCN(S(=O)(=O)CC)CC3)CC1	15
CCCNC(=O)N1CCc2nc(-c3ccc(C)cc3)sc2C1	6
COc1cc(NC(=O)Cn2c(=O)cc(C(=O)N3CCc4ccccc4C3)c3ccccc32)cc(OC)c1	-9
C#C[C@]1(O)CCC2C3CCC4=CC(=O)CC[C@@H]4C3CC[C@@]21C (stereo partly drawn)	-81*
Cc1ccc([N+](=O)[O-])cc1S(=O)(=O)N(C)/N=C/c1cnc2ccc(Br)cn12	-80*
CNC(=O)CSc1nnc(CNc2cccc(C(F)(F)F)c2)n1C	-61
CC(=O)N1CCCC1c1nnn2cc(Nc3cccc(F)c3)ccc12 (stereo not drawn)	95
Cc1ccc(C(NC(=O)C2CCOCC2)c2ccncc2)cc1 (stereo not drawn)	32
COc1cc(NC(=O)c2ccc(Cl)cc2Cl)ccc1-c1cc2ccccc2oc1=O	-85*
CCOc1ccc(S(=O)(=O)N2CCC3(CC2)Nc2cc(F)ccc2-n2cccc23)cc1	23
O=C(Nc1cccnc1)N1CCC(Cc2cccc(Oc3ccc(C(F)(F)F)cn3)c2)CC1	-74*
COCC1CN(Cc2cccs2)Cc2nn(CC3CC3)cc21 (stereo not drawn)	-3
CCOC(=O)Nc1nnc(CCc2ccccc2)s1	0
Cc1cnc(-n2cnnc2)c(-c2ccc(S(C)(=O)=O)cc2)c1	2
CN(C)CCC1CN(c2nc(C(N)=O)cs2)CCO1 (stereo not drawn)	-48
CCO[C@@H]1CCN(C(=O)C(C)C)[C@@H]2CCO[C@H]21	82
O=C(c1ccc2c(c1)OCO2)N1Cc2cnn(CCO)c2C1	4
CC(C)CN1CCC(NCc2noc(C3CCCC3)n2)CC1	-48
Cc1ccc2[nH]c(C(=O)NC(C)Cc3c(C)nn(C)c3C)c(-c3ccccc3)c2c1 (stereo not drawn)	-27
Cc1oc(-c2ccccc2)nc1CN(c1ccccc1)S(=O)(=O)c1ccccc1	-54
SMILES	Tg IFNy HTS
Cc1ccc(C(=O)Nc2ccc(-c3nc(Cn4cccn4)c(C)o3)cc2)cc1	-47
CC(C)N(Cc1ccccc1)S(=O)(=O)c1cccs1	-15
COc1cccc(-c2cccc(CN(C)Cc3cc(C)[nH]n3)c2)c1	-82*
C=CC(=O)N1CCC[C@@H](n2nc(-c3ccc(Oc4ccccc4)cc3)c3c(N)ncnc32)C1	-79*
C[C@@H]1CN([C@H](C)CO)C(=O)CCCn2nncc2CO[C@@H]1CN(C)Cc1cccc2c1OCCCO2	-58
Cc1ccc(CN2C[C@@H]3C[C@H](C(=O)NCC(C)C)[C@@H](C2)O3)o1	-5
OCCn1ccnc1-c1ccc(SC2CCCCC2)o1	-15
O=C(c1ccccc1)N1CC[C@@H]2Oc3ccccc3S(=O)(=O)N(CC3CC3)[C@@H]2CC1	-24
O=C(c1ccc2c(c1)OCO2)N1CCCCC1	-4
OCCCn1cnc(-c2ccccc2)c1-c1cccn1-c1ccccn1	19
CC1(CCc2c[nH]c3ccccc23)NCCc2[nH]cnc21 (stereo not drawn)	1
CC(C)C(=O)NCc1csc(C2CCCN(C(=O)C(C)C)C2)n1 (stereo not drawn)	27
C/C=C/c1ccc(C2[C@@H]3CN(C(=O)Nc4ccc(C(F)(F)F)cc4)C[C@H]2N3)cc1 (stereo partly drawn)	-79*!
CCOc1ccc(OCCSc2nc3ccccc3[nH]2)cc1	12
CC(C)c1cc(C2CCCN2Cc2c[nH]c3ccccc23)on1 (stereo not drawn)	-24
CCn1c(CC2CCN(c3nnnn3-c3ccccc3)CC2)nn(C)c1=O	-4
O=C(Cn1ncc2c(N3CCN(c4ccccn4)CC3)ncnc21)Nc1ccc(Cl)cc1F	30
Cc1ccc(Nc2nc(C(=O)Nc3ccc(Br)cc3)nc3ccccc23)cc1	6
